According to PubChem BioAssay (NCATS):
Records with an inconclusive call do not appear. Values without a mark were called inactive. Calls follow the shape of the dose curve; as a rule, active = well fitted inhibition curve with a large enough effect; inconclusive = small, poorly fitted or top-dose-only effect; inactive = no such curve, though single readings can be large or run the other way.

Target: Rap guanine nucleotide exchange factor 3 (Homo sapiens) (UniProt O95398)
Assay: Counterscreen qHTS for antagonist of cAMP-regulated guanine nucleotide exchange factor 3 (EPAC1) (AID 1645888); also: % of control where 0% means no effect
Conditions: Rap1B-BODIPY-GDP nucleotide exchange, fluorescence; series mostly up to 154 µM; activity change, negative = inhibition: at the top concentration
Source text: Assay Provider (PI): Xiaodong Cheng Ph.D. The University of Texas Medical Branch, […], TX MLPCN Grant: NS066510 In multi-cellular eukaryotic organisms, the effects of cAMP are transduced by two ubiquitously-expressed intracellular cAMP receptors, the classic protein kinase A/cAMP-dependent protein kinase (PKA/cAPK) and the more recently discovered exchange protein directly activated by cAMP/cAMP-regulated guanine nucleotide exchange factor (EPAC/cAMP-GEF). Both PKA and EPAC are ubiquitously expressed in all tissues, and an increase in intracellular cAMP levels will lead to the activation of both PKA and EPAC. Therefore, careful dissections of the individual role and relative contribution of EPAC and PKA within the overall cAMP signaling in various model systems are critical for further elucidating the mechanism of cAMP signaling. To date no EPAC-specific antagonists and agonist, as well as isoform-specific agonists have been reported, and developing EPAC-specific pharmacological probes to determine the physiological functions that EPAC play in the overall cAMP-mediated signaling remains a major challenge within the research field. Furthermore, identified regulators of EPAC may lead to new mechanism-based therapeutic strategies specifically targeting the EPAC / cAMP-signaling components as EPAC has been implicated to play important roles in major human pathological conditions such as diabetes, heart disease, and cancer. This qHTS will be used to screen the Molecular Libraries Small Molecule Repository (MLSMR) as a concentration-titration series using the NCGC unique quantitative screening (qHTS) platform to find activators for EPAC1. In addition, this assay will also be used as a counterscreen for the EPAC2 qHTS. This fluorescent based assay is developed and validated for EPAC1 that measures exchange using EPAC effector Rap1 complex with BODIPY-GDP, a GDP analog with a tethered fluorophores. Activators are identified by monitoring the change in fluorescence signal as the exchanged free BODIPY-GDP has a reduced fluorescence compared to Rap1-bound BODIPY-GDP. Increase in signal (activation) is the desired outcome for the EPAC1 agonist while no activity in this assay is desired for the EPAC2 agonist counterscreen. Reference: [1] de Rooij, J., Zwartkruis, F. J., Verheijen, M. H., Cool, R. H., Nijman, S. M., Wittinghofer, A., and Bos, J.L. (1998) Nature 396, 474-477. Kawasaki, H., Springett, G. M., Mochizuki, N., Toki, S., Nakaya, M., Matsuda, M., Housman, D. E., and Graybiel, A. M. (1998) Science 282, 2275-2279.
EPAC1 Counterscreen PROTOCOL TABLE SEQUENCE No. (e.g., 1, 2, 3, etc.); […] (e.g., Cells, Incubation, Reagent, etc.); VALUE and DESCRIPTION. 1. Reagent. 3 uL. [1x] 250 nM Rap1B-BODIPY-GDP, and 50 uM GDP. 2a. Compound. 23 nL. Control 6,572 uM cAMP (working concentration). 2b, 2c. Compound. 23 nL. Control activator and inhibitor; 234 - 30,000 uM cAMP and 16.4 - 10,000 uM. 2d. Compound. 46 nL. MLSMR follow-up library; 0.64 - 10,000 uM. 3. Time. 15 sec, 1000rpm. Centrifuge. 4. Time. 5 min. Incubation at room temperature. 5. Detector. Fluorescence. (Read 1), Ex/Em = 480 nm / 540 nm. 6. Time. 30 min. Incubation at room temperature. 7. Detector. Fluorescence. (Read 2), Ex/Em = 480 nm/ 540 nm. 8. Reagent. 1uL. Dispense either [4x] 10 uM cAMP or buffer. 9. Time. 15 sec, 1000 rpm. Centrifuge. 10. Time. 5 min. Incubation at room temperature. 11. Detector. Fluorescence. (Read 3), Ex/Em = 480 nm / 540 nm. 12. Time. 30 min. Incubation at room temperature. 13. Detector. Fluorescence. (Read 4), Ex/Em = 480 nm / 540 nm. NOTES (numbers refer to Sequence numbers above; values are from representative experiments) 1. Medium-binding black solid-bottom Greiner plates (789176-F). Dispense 3 uL of [1x] 250 nM Rap1B-BODIPY-GDP, and 50 uM GDP into columns 1 to 48. 2a. Control compound cAMP (6,572 uM, column 3, rows 1 to 32) single pin-transferred for a [final] of 50 uM. 2b. […]

Rap guanine nucleotide exchange factor 3 (Homo sapiens), sequence (O95398 whole entry, looked up): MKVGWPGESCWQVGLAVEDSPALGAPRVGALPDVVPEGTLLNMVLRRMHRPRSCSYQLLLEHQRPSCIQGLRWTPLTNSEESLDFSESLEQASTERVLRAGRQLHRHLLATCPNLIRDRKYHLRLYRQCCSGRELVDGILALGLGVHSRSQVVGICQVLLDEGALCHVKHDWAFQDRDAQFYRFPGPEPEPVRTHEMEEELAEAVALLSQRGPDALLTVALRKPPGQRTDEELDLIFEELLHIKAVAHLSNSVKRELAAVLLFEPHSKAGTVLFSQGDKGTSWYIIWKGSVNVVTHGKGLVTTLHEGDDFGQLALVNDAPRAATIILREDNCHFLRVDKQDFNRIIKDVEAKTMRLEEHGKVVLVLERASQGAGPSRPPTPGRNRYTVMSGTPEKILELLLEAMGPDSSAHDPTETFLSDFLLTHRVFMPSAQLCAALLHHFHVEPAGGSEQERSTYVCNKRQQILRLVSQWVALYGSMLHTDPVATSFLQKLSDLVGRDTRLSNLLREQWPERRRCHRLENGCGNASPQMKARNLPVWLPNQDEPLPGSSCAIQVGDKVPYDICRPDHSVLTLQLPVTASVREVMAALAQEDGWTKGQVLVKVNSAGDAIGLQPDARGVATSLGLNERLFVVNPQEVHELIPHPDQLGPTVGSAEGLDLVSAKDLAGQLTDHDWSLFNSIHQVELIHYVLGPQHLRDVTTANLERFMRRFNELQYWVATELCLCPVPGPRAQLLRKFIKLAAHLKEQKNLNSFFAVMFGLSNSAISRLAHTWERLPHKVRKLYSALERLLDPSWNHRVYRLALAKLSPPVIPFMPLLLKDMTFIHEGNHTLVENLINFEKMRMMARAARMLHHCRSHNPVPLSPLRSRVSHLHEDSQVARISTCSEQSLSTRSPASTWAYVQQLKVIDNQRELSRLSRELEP

Going from `COc1ccc2[nH]cc(S(=O)(=O)c3ccc(C)cc3)c2c1` to `COc1ccc(-c2nc(CCNS(=O)(=O)c3ccc4c(c3)OCCO4)cs2)cc1`, the “activity change, negative = inhibition” value falls from -8.88% to -22.1%.

Compared with `Cc1ccc2oc(=O)c3cnn(CC(=O)NC4CCC(C)CC4)c3c2c1` (stereo not given), `CSCCC(NS(=O)(=O)c1ccc2c(c1)oc(=O)n2C)C(=O)NC1CCCCC1` (stereo not given) is lower in “activity change, negative = inhibition” value: 15.5% for the first, -5.87% for the second.

Compared with `CC(C)COc1ccc(C(=O)Nc2cc(-c3ccccc3)no2)cc1`, `COC(=O)c1ccc2nc(-c3ccc(OC)c(OC)c3)c(Cc3ccccc3)n2c1` is higher in “activity change, negative = inhibition” value: 1.74% for the first, 5.23% for the second.

First: Cc1ccc(C)c(Oc2nc3c(c(=O)n(C)c(=O)n3C)n2Cc2ccccc2)c1
Second: Cn1c(=O)c2c(nc(NCCc3ccccc3)n2CC(=O)NCCc2ccccc2)n(C)c1=O
The “activity change, negative = inhibition” value of the first is higher: 15.9% for the first, 7.57% for the second.

First: COCC(=O)Oc1c(Sc2ccccc2[N+](=O)[O-])c(C)nn1C(C)(C)C
Second: COc1ccc2ccc3c(c2c1)N=C[C@]1(O3)N(C)c2ccccc2C1(C)C
The “activity change, negative = inhibition” value of the first is lower: 8.05% for the first, 27.3% for the second.

Compared with `COc1ccc(N2C(=O)CSC2c2ccccc2F)c(OC)c1` (stereo not given), `COC(=O)c1ccc(COc2ccc(/C=C(\C#N)c3nc4ccccc4[nH]3)cc2OC)o1` is lower in “activity change, negative = inhibition” value: 27.1% for the first, 4.14% for the second.

Going from `N#C/C(=N\Nc1cccc(C(F)(F)F)c1)C(=O)c1ccsc1` to `CCN(C(=O)Cn1c(=O)oc2cc(Cl)ccc21)c1cccc(C(F)(F)F)c1`, the “activity change, negative = inhibition” value falls from 2.21% to -25.9%.

Going from `CCc1nc2c(OCc3ccc(OC(F)F)cc3)cccn2c1N(C)C(=O)c1cccs1` to `CCOc1cc(CNc2ccc(O)cc2)ccc1OCc1ccc(Cl)cc1`, the “activity change, negative = inhibition” value rises from -6.29% to 1.67%.

Compared with `Cc1ccc(-c2c3c(=O)n(C)c(=O)n(C)c3c3c(C(F)(F)F)nc4ccccc4n23)cc1`, `Cc1[nH][nH]c(=O)c1C(c1c(C)[nH][nH]c1=O)c1cn(Cc2cccc3ccccc23)c2ccccc12` is higher in “activity change, negative = inhibition” value: 0.028% for the first, 21.1% for the second.

First: Cc1ccnc(NCc2cccc3ccccc23)c1
Second: Cc1c2ccccc2nc2c(F)c(NCCO)c(F)c(F)c12
The “activity change, negative = inhibition” value of the first is lower: 7.8% for the first, 9.94% for the second.

Going from `O=c1oc2c3c4c(cc2c(C(F)(F)F)c1CCN1CCOCC1)CCCN4CCC3` to `Cc1ccc(C(=O)Nc2cccc(-c3ccc(N4CCOCC4)nn3)c2)cc1C`, the “activity change, negative = inhibition” value falls from 115% to -7.91%.

Going from `COc1cc(/C=C2\SC(=O)N(CC(=O)Nc3ccc(C)cc3)C2=O)cc(Cl)c1OCC(=O)O` to `COC(=O)CC1(C(=O)OC)Oc2ccc(Br)cc2C(=O)N1c1cccc(Cl)c1Cl` (stereo not given), the “activity change, negative = inhibition” value falls from 31.6% to -16.1%.

Going from `CCC1=NN2C(=N)/C(=C/c3ccc(OS(=O)(=O)c4ccccc4)cc3)C(=O)N=C2S1` to `N=c1c(S(=O)(=O)c2ccc(Br)cc2)cc2c(=O)n3ccccc3nc2n1C1CCCC1`, the “activity change, negative = inhibition” value falls from 6.83% to -1.67%.

Compared with `COc1ccccc1CN(C(=O)CNC(=O)c1ccco1)C(C(=O)NCC1CCCO1)c1ccc(OC)c(OC)c1` (stereo not given), `CCc1ccc(NC(=O)COC(=O)CCC2CCCC2)cc1` is lower in “activity change, negative = inhibition” value: 16.2% for the first, -15.1% for the second.

In the case of `CC(=O)NC(c1cccc(F)c1)c1nc(-c2cccs2)cs1` (stereo not given), the “activity change, negative = inhibition” value is reported as 10.8%.

Compared with `COc1ccc(OC)c(NC(=S)N2c3ccccc3CC2C)c1` (stereo not given), `C=C(C)COc1ccc(-c2[nH]ncc2-c2ccccc2OC)c(O)c1` is higher in activity change, negative = inhibition: -17.1% [at 30.8 µM] for the first, 6.08% [at 30.8 µM] for the second.

Going from `Cc1cccc(OC(=O)Nc2ccc(C(=O)O)c(O)c2)c1` to `CCC(C)n1c(SCC(=O)Nc2ccc3[nH]c(=O)[nH]c3c2)nc2ccccc2c1=O` (stereo not given), the activity change, negative = inhibition rises from -25.7% [at 30.8 µM] to -15% [at 30.8 µM].

Compared with `O=C1/C(=C\c2ccc(Br)cc2)SC(=S)N1NS(=O)(=O)c1ccccc1`, `O=C(N/N=C\c1c(O)ccc2ccccc12)c1ccc(S(=O)(=O)N2CCCCC2)cc1` is lower in activity change, negative = inhibition: 6.09% [at 30.8 µM] for the first, -15.1% [at 30.8 µM] for the second.

Going from `O=C(c1ccc(-c2ccccc2Cl)o1)N1CCC1` to `NC(=O)C1CCN(C(=O)c2ccc3c(=O)n(Cc4cccc(Br)c4)c(=S)[nH]c3c2)CC1`, the activity change, negative = inhibition rises from -16.6% [at 30.8 µM] to -4.35% [at 30.8 µM].

First: Cn1cc(S(=O)(=O)Nc2cccc(F)c2)c(=O)n(C)c1=O
Second: CC[C@]12c3[nH]c4cc(-c5ccco5)ccc4c3CCN1C(=O)[C@@H](CC(=O)NCCCOC)C[C@@H]2C(=O)N1CCN(C(=O)C2CC2)CC1
The activity change, negative = inhibition of the first is higher: -13.5% [at 30.8 µM] for the first, -21.4% [at 30.8 µM] for the second.

Work on `Cc1cc(C2(c3ccc(O)c(C)c3)C(=O)N(C)c3ccc(Br)cc32)ccc1O` yielded an activity change, negative = inhibition of -4.41% [at 30.8 µM].
